# Source: PubChem BioAssay AID1022 (Emory University Molecular Libraries Screening Center, 2008)
# Where “and” joins values, the source holds several entries; their conditions need not be identical. Identical values can stand only once. In all, about 220,000 compounds went through this assay and about 3,300 (1.5%) were called active. For the sample, actives were picked, then their nearest neighbours and some compounds at random. A number with no mark means an inactive call.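 The calls were made as follows: active = compounds that cut the protein-peptide binding signal by more than 50% relative to plate controls in a single-dose test; inactive = the rest.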
# Molecular target: Induced myeloid leukemia cell differentiation protein Mcl-1 (Homo sapiens) (UniProt Q07820)
# Sequence (Q07820 whole entry, looked up): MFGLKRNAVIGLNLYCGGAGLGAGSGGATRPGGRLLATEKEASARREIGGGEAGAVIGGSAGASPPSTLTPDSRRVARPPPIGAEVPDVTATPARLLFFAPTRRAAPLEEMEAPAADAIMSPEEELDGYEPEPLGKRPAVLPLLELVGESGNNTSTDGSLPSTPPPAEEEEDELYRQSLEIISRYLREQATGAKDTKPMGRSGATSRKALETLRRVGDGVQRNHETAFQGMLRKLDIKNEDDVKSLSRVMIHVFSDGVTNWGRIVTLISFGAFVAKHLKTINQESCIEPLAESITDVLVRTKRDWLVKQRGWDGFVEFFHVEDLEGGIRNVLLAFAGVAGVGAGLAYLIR
# Assay: Mcl-1/Noxa binding inhibitors, primary screen, biochemical, TR-FRET, 1536-well (AID 1022);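 also: His-tagged Mcl-1 with rhodamine Noxa BH3 peptide and terbium anti-His antibody; 0% = Mcl-1 plus Noxa peptide wells and 100% = peptide-only wells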
# Settings: TR-FRET Mcl-1/Noxa peptide binding, 2 h; at 21.7 µM; active compounds read high
row,SMILES,inhibition
1,CN(C)S(=O)(=O)c1ccc(C(=O)NCC(C)(C)N2CCOCC2)cc1,7.92%
2,Cc1ccc(CSc2nnc(-c3cnccn3)n2C)cc1,2.82%
3,Cc1ccc(-c2nc(C)sc2CC(=O)O)cc1,6.4%
4,COc1ccc(/C=C/c2nnc(NC(=O)C(C)C)s2)cc1,12.2%
5,Cc1cc2c(cc1C)N(Cc1ccccc1)C1=NCCCN12,-4.28%
6,Cc1cc(/C=C2/C(=N)N3C(=NC2=O)SN=C3S(C)(=O)=O)c(C)n1-c1ccccc1,16.9%
7,CSC1=N/C(=C\c2ccc3c(c2)OCO3)C(=O)S1,5.49%
8,Cc1ccc(Cn2c(SCC(=O)N/N=C/c3ccccc3OCC(=O)O)nc3ccccc32)cc1,27.3%
9,COC(=O)CC1=NN(c2ccccc2)C(=O)C1,19.1%
10,CC(CCO)Nc1nc2c([nH]1)c(=O)n(C)c(=O)n2C (centres undefined),-3.43%
11,COc1ccc(N2CCC(CNC(=S)Nc3c(C)cccc3C)C2)cc1 (centres undefined),17.1%
12,Cc1[nH]n(-c2ccccc2)c(=O)c1N=Nc1ccccc1C(=O)N1CCCCC1,11.2%
13,CC1CCN(Cc2nc(-c3ccc(Cl)cc3)no2)CC1,11%
14,O=C(Nc1nnc(SCc2ccccc2)s1)c1ccco1,-9.36%
15,COc1ccc2nc(Nc3nc4cc5c(cc4s3)OCCO5)sc2c1,-76.2%
16,Cc1ccc(-c2c[n+](CC(=O)Nc3ccccc3)c3n2CCC3)cc1,-9.73%
17,COc1ccc2nc(NC(=O)NC3CCCCC3)sc2c1,-0.53%
18,O=C1N(c2ccccc2)C(=Nc2ccccc2)SC12CC2,1.01%
19,CCOC(=O)c1sc2nc(CSCC(=O)OCc3ccc(C(=O)OC)o3)[nH]c(=O)c2c1C,11.7%
20,CCn1c(=O)c2cc(C(=O)Nc3cccc(C(C)=O)c3)sc2c2ccccc21,-88.5%
21,O=C(O)CC1=C(Nc2ccccc2)C(=O)N(c2ccccc2)C1c1ccc(Cl)cc1 (centres undefined),-6.85%
22,O=C(C[n+]1ccc2c(c1)nnn2-c1ccccc1)c1ccc(Cl)cc1,4.1%
23,C/C(=N\NC(=O)CC(C)C)c1c(C(F)(F)F)[nH]n(-c2nc3ccccc3s2)c1=O,-81.1%
24,COc1cc(OC)c(C(=O)Nc2ccccc2-c2ccccc2)cc1OC,2.98%

row,SMILES,inhibition
1,CCOC(=O)Cn1c(N)c(C(=O)OC)sc1=S,5.93%
2,COc1ccc(-c2cn(-c3ccc(OC)cc3)c(=S)[nH]2)cc1,11.3%
3,O=c1[nH]c2ccccc2n2c(-c3ccccc3)nnc12,101% (active)
4,Cc1ccc(NS(=O)(=O)c2ccc(N/N=C/c3ccccc3OCC(=O)O)c([N+](=O)[O-])c2)c(C)c1,56.7% (active)
5,Cc1ccc(N2NC(=O)/C(=C/C=C/c3ccco3)C2=O)cc1C,6.33%
6,CCNC(=O)CCc1nc(-c2ccc(C)cc2)no1,-1.4%
7,Cc1cc(C)c2c3c(sc2n1)C(c1ccccc1)C(C#N)=C(N)O3 (centres undefined),-16.3%
8,Cc1ccc(OS(=O)(=O)c2ccc(-c3csc(C)n3)s2)c(C)c1,10.9%
9,O=[N+]([O-])c1cccc(-c2nnc3c4ccccc4c4ccccc4n23)c1,20.8%
10,CC1CCN(c2ccc([N+](=O)[O-])c(SCCO)c2)CC1,-16%
11,Cn1cccc1/C=C1\SC(=O)N(CC(=O)Nc2ccc(F)cc2)C1=O,12.7%
12,Cc1c(NC(=O)/C=C/C(=O)O)cccc1[N+](=O)[O-],-3.3%
13,NNC(=O)c1oc2nc(-c3ccccc3)cc(-c3ccco3)c2c1N,72.9% (active)
14,Cc1ccc(N=Nc2c(C)[nH]n(-c3ccccc3)c2=O)cc1,23.8%
15,Clc1cccc(-c2nc3nc4ccccc4nc3n2Cc2ccco2)c1,4.89%
16,CCS(=O)(=O)C1=NSC2=NC(=O)/C(=C\c3cc(C)n(-c4cccc(OC)c4)c3C)C(=N)N21,37.6%
17,COC(=O)c1sc(=S)n(-c2ccccc2)c1N,16.2%
18,O=c1cc(CO)oc(C(Nc2cccc([N+](=O)[O-])c2)c2ccccn2)c1O (centres undefined),70.7% (active)
19,Cc1ccc2cc(/C=N/Nc3ccc(C(=O)O)cc3)c(Cl)nc2c1,32.8%
20,NC(=O)N/N=C\c1cccs1,-22.2%
21,Cc1ccc(C2C3=C(Nc4[nH]n(-c5ccccc5)c(=O)c42)c2ccccc2C3=O)cc1 (centres undefined),69% (active)
22,COc1ccc(OC)c(Nc2nc3ccccc3n3cnnc23)c1,16.9%
23,CSc1sc(C(=O)NNC(=O)c2ccc(Cl)cc2)c2c1C=CCC2,0.01%
24,O=C(Cn1c[n+](CC(=O)c2ccc([N+](=O)[O-])cc2)cn1)c1ccc([N+](=O)[O-])cc1,27.4% and -7.77%

row,SMILES,inhibition
1,O=C(Nc1ccc(F)cc1F)N1CCCN(CCOc2ccccc2)CC1,9.38%
2,Cc1ccc(S(=O)(=O)Nc2nc3ccccc3s2)cc1[N+](=O)[O-],9.42%
3,CCOC(=O)C1CCN(C(=O)Nc2cccc(OC)c2)CC1,-13.3%
4,Cc1cc(C(=O)NNC(=O)c2cccc(S(=O)(=O)N3CCOCC3)c2)c2ccccc2n1,63.2% (active)
5,CCCCCCCN=C(C)c1ccccc1O,-3.31%
6,Cc1cc(=O)[nH]c2nnnn12,0.51%
7,C/C=C/C(=O)Nc1ccc(N2CCN(c3ccc(C(F)(F)F)cn3)CC2)nc1,4.65%
8,O=[N+]([O-])c1cc(S(=O)(=O)Nc2cccc(Cl)c2)ccc1N=Nc1c(O)[nH]c2ccccc12,71.3% (active)
9,O=C(Cn1nnc(-c2ccccc2)n1)N/N=C/c1ccc(-c2ccc(Cl)cc2)o1,54.1% (active)
10,Cn1nc(C(F)(F)F)cc1-c1ccc(/C=C(\C#N)C(=O)c2cccc(C(F)(F)F)c2)s1,8.47%
11,CN1CCN(c2ccc(S(=O)(=O)Nc3ccccc3)cc2[N+](=O)[O-])CC1,-7.35%
12,Cc1ccc(-c2ccc(/C=C(\C#N)C(N)=S)o2)c([N+](=O)[O-])c1,58.2% (active)
13,COc1ccc2c(CN3CCN(S(=O)(=O)c4cccs4)CC3)cc(=O)oc2c1,-3.37%
14,CN(C(=O)CCn1c(=S)oc2ccccc21)C1CCCCC1,-15.3%
15,COc1ccc(CCNC(=O)C2CC3Cn4c(nc5cc(C)c(C)cc54)C3N2C)cc1 (centres undefined),-4.09%
16,CC(C)NC(=O)NNc1c(Cl)cncc1Cl,3.37%
17,N=C1/C(=C/c2cccn2-c2cccc([N+](=O)[O-])c2)C(=O)N=C2SC=CN12,64.6% (active)
18,C=CCn1c(SCC(=O)Nc2nc3ccccc3s2)nnc1-c1ccccc1O,8.54%
19,COc1ccc(/C=N/Nc2nc3ccccc3o2)cc1OC,-2.8%
20,O=C(CC(c1ccccc1)c1cc(Cl)ccc1O)NCCN1CCOCC1 (centres undefined),-4.69%
21,CC(=O)Nc1cccc([N+](=O)[O-])c1,-1.66%
22,CC(CO)(CO)NC(=O)c1ccc(=O)[nH]n1,4.69%
23,Cn1c2c(c(=O)n(C)c1=O)C(c1cccc(F)c1)C(C#N)=C(N)O2 (centres undefined),-5.47%
24,O=C(Nc1ccc(Cl)cc1)Nc1ccc(Oc2cccnc2)nc1,26.5%

row,SMILES,inhibition
1,C=C(C)CNC(=S)Nc1ccc(S(=O)(=O)Nc2cnc3ccccc3n2)cc1,6.78%
2,CCN1CCN(c2nc(Nc3cccc(F)c3)nc(N)c2[N+](=O)[O-])CC1,56.7% (active)
3,COc1ccc(CCNC(=O)C(Sc2ccccn2)c2ccccc2)cc1OC (centres undefined),-11.6%
4,O=[N+]([O-])C(=c1ccc2c(c1)N1C3=C(CCCC3)CC3CCCCC31N=2)[N+](=O)[O-] (centres undefined),99.2% (active)
5,COc1ccc(C(=O)CSc2nnc(COc3ccccc3)n2Cc2ccco2)cc1,17.5%
6,COc1ccc(CCNCC(O)Cn2ccc3ccccc32)cc1OC (centres undefined),15.7%
7,CC(NC(=O)COC(=O)c1ccc(Cl)cc1O)c1ccc(F)cc1 (centres undefined),0.03%
8,COc1ccccc1Cn1c(CO)nc2ccccc21,7.12%
9,O=C(c1ccc(F)cc1)C1CCN(Cc2cn[nH]c2-c2ccccc2)CC1,-14.2%
10,C/C=C(\C)C(=O)N1CC2(CC(c3cccc(NC(=O)CCCCC)c3)=NO2)C[C@@H]1C(N)=O (some centres undefined),-15.7%
11,O=C(/C=C/c1ccccc1[N+](=O)[O-])OC1CCCCC1=O (centres undefined),5.64%
12,CN(C)c1ccc(C(CNC(=O)c2ccc(F)cc2)c2c[nH]c3ccccc23)cc1 (centres undefined),75.8% (active)
13,Cc1ccccc1NC(=O)CN1C(=O)N/C(=C\c2cccn2-c2cccc(C(=O)O)c2)C1=O,40.1%
14,S=c1[nH]nc(-c2cc(-c3ccccc3)n[nH]2)n1/N=C/c1c2ccccc2cc2ccccc12,79.6% (active)
15,O=C1Oc2ccccc2C(=O)/C1=C/c1ccccc1O,81.4% (active)
16,CN(C)c1ccc(Nc2c3c4c(cccc4n(C)c2=O)C(=O)c2ccccc2-3)cc1,104% (active)
17,O=C(Nc1cccc2c1N(C(=O)c1ccco1)CCC2)c1ccco1,18.1%
18,O=C(Cc1ccccc1)N1N=C(c2ccncc2)CC1(O)C(F)(F)F (centres undefined),-12.4%
19,CN(C)c1ccc(/C=N/N(Cc2ccccc2)c2ccccc2)cc1,95.7% (active)
20,COc1ccc(Cl)cc1C(=O)Nc1ccc(N(C)C(C)=O)cc1,15.3%
21,Cc1ccc(N2C(=O)CC(Sc3ncn[nH]3)C2=O)cc1 (centres undefined),-10.1%
22,O=C(Nc1ccccc1)c1nnsc1S(=O)(=O)c1ccc(Cl)cc1,68.7% (active)
